Results on four compounds are retold here after the supplement of paper PMC7057948, “A genome-wide approach for identification and characterisation of metabolite-inducible systems” (Nature Communications, 2020).
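Note: RFP excited at 585 nm with emission read at 620 nm, culture medium blanks subtracted from fluorescence and absorbance prior to normalisation.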

This assay has as its system HpdA/P_H16_RS24175 L-tyrosine biosensor (pEH158). Briefly: relative induction of RFP reporter vs primary effector (background-corrected); higher = stronger activation of the biosensor. The note with it: inducer concentration 5 mM; 6 h; Cupriavidus necator H16; minimal medium + 0.4% gluconate. The procedure:
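C. necator H16 strains, each carrying one of 21 transcription factor/inducible promoter–mRFP biosensor plasmids, were grown in minimal medium in 96-well plates (robotic platform). Each was exposed to 46 structurally or metabolically related compounds at 5 mM at 30 °C. OD-normalised RFP fluorescence was read 6 h later and expressed as relative induction (%) = 100 × (FL compound − FL uninduced)/(FL primary inducer − FL uninduced); mean of n=4.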
For the compound `OC[C@@H](O)[C@@H](O)[C@H](O)[C@H](O)CO` [D-mannitol], the “relative induction of RFP reporter” value was -0.117%.

Consider `Oc1ccccc1` [phenol], for which the “relative induction of RFP reporter” value is -0.0814%.

Consider `NC(C(=O)O)c1ccccc1` (racemic) [D,L-2-phenylglycine], for which the “relative induction of RFP reporter” value was 0.0147%.

Turning to `O=C(O)c1cccnc1` [nicotinate], the “relative induction of RFP reporter” value was -0.141%.
